Screens as filed in PubChem.
CCHF vOTU inh-1 – blocks the CCHF virus ovarian tumor domain protease. CCHFV vOTU protease, Pep-AMC fluorescence. inhibition, % at 11.5 µM. hit rate 0.55% among 370,000. AID 651958; further: 0% = vehicle wells with enzyme and 100% = no enzyme wells
SARS 3CLpro inh-1 – SARS-CoV 3CLpro protease inhibition; hit rate 0.14% among 290,000; inhibition, % at 6 µM; P0C6X7; recombinant SARS-CoV 3CLpro, quenched FRET peptide cleavage; in the data active means inhibition above about 12%
Mtb hypoxia rep – Mtb hypoxia fluorescent reporter inhibition; M. tuberculosis hypoxia-regulated fluorescent reporter, fluorescence; fluorescence inhibition, % (no concentration beside the values); hit rate 0.1% among 300,000; AID 1159583; in the data active means fluorescence inhibition mostly above about 23%, no sharp cut-off; inactive means mostly below about 17%
PriA SSB inh – blocks PriA binding to SSB C-terminal tail | AlphaScreen SSBct-PriA binding, biotinylated peptide | inhibition, % at 33 µM | hit rate 0.6% among 430,000 | AID 1272365; in the data active means inhibition mostly above about 37%, no sharp cut-off; inactive means mostly below about 20%;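 further: plate controls were negative control peptide for no effect and reference peptide for full effect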
VHR inh abs – inhibitors of human VHR1 phosphatase (DUSP3); P51452; recombinant VHR phosphatase, pNPP absorbance; inhibition, % at 13.3 µM; hit rate 0.52% among 290,000; AID 1654; in the data active means inhibition above about 50%
Target sequence (P51452 whole entry, looked up): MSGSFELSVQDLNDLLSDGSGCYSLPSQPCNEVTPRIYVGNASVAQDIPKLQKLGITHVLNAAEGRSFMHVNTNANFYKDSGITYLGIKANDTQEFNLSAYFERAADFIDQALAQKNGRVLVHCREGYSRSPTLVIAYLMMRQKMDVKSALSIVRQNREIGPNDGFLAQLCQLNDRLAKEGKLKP
SARS 3CLpro inh-2 – SARS 3CLpro inhibition, confirmation assay. AID 1879. hit rate 36% among 380. QFRET protease activity assay. shares compounds with SARS 3CLpro inh-1. inhibition, % at 6 µM; in the data active means inhibition above about 13%
CCHF vOTU inh-2 – confirmation of CCHF virus vOTU protease inhibitors; shares compounds with CCHF vOTU inh-1; Recombinant CCHFV vOTU, Pep-AMC fluorescence; inhibition, % at 11.5 µM; hit rate 17% among 1,900; AID 686976
An asterisk follows results filed as active; i = inactive; · = no result given. Rows were chosen to be rich in hits. Some 1.3% of all compounds tested hit in one or more screens of this group. Unless noted, no stated cut-off is given here; in the data, active means inhibition above about 30%; inactive means the rest.

SMILES	CCHF vOTU inh-1	SARS 3CLpro inh-1	Mtb hypoxia rep	PriA SSB inh	VHR inh abs	CCHF vOTU inh-2	others
O=C(NCc1ccc(F)cc1)c1ccc(S(=O)(=O)Nc2cccc(C(F)(F)F)c2)cc1	30.0*	17.6*	3.4	-0.5	5.7	-11.5	SARS 3CLpro inh-2=11.0
Cc1cc(C)c(S(=O)(=O)/N=C2\C=C(Nc3ccc(C(=O)O)cc3)C(=O)c3ccccc32)c(C)c1	124.7*	12.6*	·	·	35.8	111.1*	SARS 3CLpro inh-2=6.6
O=C(Nc1ccccc1F)Nc1ccccc1Cc1nc(-c2cccs2)no1	·	·	·	0.0	·	·
Cc1cc(-c2ccccc2)c2c(n1)sc1c(=O)n(CC(=O)Nc3ccc(F)c(C)c3)cnc12	·	·	·	7.0	·	·
C=CCC[C@H](Cc1ccc(F)cc1)C(=O)OC[C@@H](Cc1c[nH]c2ccccc12)NC(=O)[C@H](CC=C)CC(=O)N(CCO)Cc1ccccc1	35.0*	·	·	12.0	·	6.7
CC(O)(CNS(=O)(=O)c1cc2c3c(c1)CCN3C(=O)CC2)c1ccco1 (stereo not given)	·	·	·	-7.0	·	·
O=C(c1cc2ccccc2s1)N1CCSC(c2ccccc2Cl)CC1 (stereo not given)	·	·	·	-4.0	·	·
CC(=NNC(=O)CN1CCCCC1)c1ccccc1O	·	·	3.6	-13.9	·	·
CCCCC1C2=C(CC(C)(C)CC2=O)OC2=C1C(=O)CC(C)(C)C2	29.5*	1.6	2.2	-15.0	4.7	-1.9
Cc1cccc2cc(C#N)c(SCC(=O)NCc3cccs3)nc12	-6.8	8.4	-7.7	0.0	1.9	·
CCOP(=O)(OCC)C(Nc1cccc(C(F)(F)F)c1)c1ccc(C)cc1 (stereo not given)	30.3*	2.8	2.5	-30.0	-4.3	10.7
CCCCC1CCC(C(=O)Nc2cc(=O)n(C)c(=O)n2C)CC1 (stereo not given)	·	·	·	-11.0	·	·
CCn1c(SCC(=O)Nc2nc(-c3ccc(C)cc3)cs2)nnc1-c1ccccc1	10.4	-1.2	-14.1	-16.3	30.5	·
Cc1ccccc1Cn1cnc2c(cnn2CCNC(=O)COc2ccc(Cl)cc2)c1=O	·	·	·	11.0	·	·
Cc1c(OCC(=O)N[C@@H](Cc2c[nH]c3ccccc23)C(=O)O)ccc2c1oc(=O)c1ccccc12	-7.9	13.8*	·	4.3	-11.9	·	SARS 3CLpro inh-2=8.8
CC1(C)Cc2c(sc3nc(-c4cc5ccccc5o4)n(N)c(=O)c23)CO1	6.8	13.3*	6.5	-10.0	-4.7	·	SARS 3CLpro inh-2=-4.8
COc1ccc(NC(=O)c2ccc3c(=O)n(-c4ccc(OC)cc4OC)c(=S)[nH]c3c2)cc1	-4.2	13.6*	-13.4	5.9	18.4	·	SARS 3CLpro inh-2=-3.7
CC(C)(C)c1cc(CCC(=O)NCCc2ccccn2)cc(C(C)(C)C)c1O	-15.2	2.1	8.5	9.7	-2.9	·
CC(=O)N(C)c1ccc(OCC(O)Cn2c3ccc(Cl)cc3c3cc(Cl)ccc32)cc1 (stereo not given)	31.2*	-2.0	-3.5	-5.5	-11.5	-4.1
CCc1ccc(NC(=O)CSc2nc3ccsc3c(=O)n2CCC(=O)O)cc1	12.8	5.8	5.0	0.7	8.0	·
Cc1cnc(C=NNC(N)=S)c2cccc(N)c12	44.6*	·	·	14.4	·	73.2*
COc1cc(C(=O)NN=C(C)c2ccccn2)cc(OC)c1OC	·	·	·	-17.3	·	·
Oc1ccc(CNc2cccc(F)c2)c2cccnc12	·	·	·	45.0	·	·
CC(C)c1ccc(OCC(=O)N2CCC(c3nn(C)c(=O)n3-c3ccccc3)CC2)cc1	·	·	·	-7.0	·	·
CC(=O)C1=C(C)OC2(O)c3ccccc3C(=O)C12O (stereo not given)	71.1*	-2.5	9.5	-5.8	21.3	-8.3
SMILES	CCHF vOTU inh-1	SARS 3CLpro inh-1	Mtb hypoxia rep	PriA SSB inh	VHR inh abs	CCHF vOTU inh-2	others
COC(=O)c1cc(C)nc2c1C(=O)C(=O)C=C2N1CCOCC1	107.2*	2.9	-3.1	-4.8	53.6*	109.3*
CN(CCc1ccccc1)C(=O)c1cc(COc2cccc(C(F)(F)F)c2)on1	30.0*	13.1*	9.1	-52.2	-12.9	13.4	SARS 3CLpro inh-2=6.6
CCOC(=O)C1(Cc2cccc(Cl)c2)CCCN(C(=O)c2ccc(COC)s2)C1 (stereo not given)	31.0*	0.1	·	-12.6	-17.2	-4.2
O=C1Nc2ccccc2/C1=N\N=C\c1ccc(O)c(O)c1	33.0*	0.1	·	·	34.2	4.6
O=C(Oc1c(CN2CCOCC2)cc(Cl)c2cccnc12)c1ccccc1	-15.9	4.9	12.9	2.8	3.3	·
CNCC(=O)Nc1ccc(Cl)c(C(F)(F)F)c1	1.8	2.5	17.1	-13.1	19.7	·
C#CCSc1nnnn1-c1cccc(Cl)c1	-7.8	-1.1	13.4	-24.3	2.6	·
COc1ccc(C=C2SC(=S)N(CCCC(=O)Nc3ccc(C(=O)O)c(O)c3)C2=O)cc1OC	22.4	·	·	·	·	·
COc1cc(C(=O)Nc2ccc(N3CCN(C(=O)c4ccc(C)cc4)CC3)cc2)cc(OC)c1OC	-1.3	14.2*	3.8	6.9	-7.2	·	SARS 3CLpro inh-2=0.3
Cc1ccc(NC(=O)C2CCCCC2)cc1N1CCCC1=O	·	·	·	-3.0	·	·
CC(C)C[C@H](NC(=O)c1[nH]cnc1C(=O)N[C@@H](Cc1ccccc1)C(=O)OCc1ccccc1)C(=O)OC(C)(C)C	29.9*	13.3*	·	-1.2	24.4	17.9	SARS 3CLpro inh-2=6.5
CCN(CC)CCn1c(O)c(N=O)c2ccccc21	1.8	5.3	3.7	-5.5	29.4	·
Cc1ccc2[nH]c3c(c2c1)CCc1cn[nH]c1-3	38.2*	8.0	2.4	23.8	1.2	-22.8
CCOC(=O)C(CNc1ccc(O)cc1)NC(=O)c1ccccc1 (stereo not given)	48.9*	·	·	·	·	-0.5
O=[N+]([O-])c1ccc(S(=O)(=O)Nc2ccc(SC(F)F)cc2)cc1	·	·	·	28.0	·	·
CC1OC(CC(=O)O)CC2=C1C(=O)c1c(O)cccc1C2=O (stereo not given)	92.9*	·	·	2.6	·	98.2*
CCS(=O)(=O)c1cccc(C(=O)Nc2ccc([N+](=O)[O-])cc2OC)c1	·	·	·	9.0	·	·
O=Nc1cc(CN2CCOCC2)c(O)c2ncccc12	·	·	·	28.0	·	·
COc1ccc(OCc2cc(C(=O)NC3CCOCC3)no2)c2ccccc12	61.4*	2.0	5.5	6.1	8.0	22.0
COc1ccc(NS(=O)(=O)c2ccc3oc(Nc4ccc5c(c4)OCCO5)nc3c2)cc1	8.2	13.3*	·	31.1	-6.0	·	SARS 3CLpro inh-2=5.5
O=C(CN1C(=O)/C(=C/c2ccco2)SC1=S)Nc1ccc(C(=O)O)c(O)c1	36.1*	1.2	3.2	10.6	14.9	22.1
Cc1noc(NS(=O)(=O)c2ccc(NC(=O)c3oc4ccc(Cl)cc4c3C)cc2)c1C	34.9*	12.3*	-1.6	13.1	1.8	20.1	SARS 3CLpro inh-2=6.7
Nc1c(C(=O)NCCCc2ccccc2)c2nc3ccccc3nc2n1Cc1cccs1	109.2*	1.9	-5.8	4.7	27.1	-6.1
CS(=O)(=O)N1CCC(C(=O)Nc2nc(-c3ccccn3)cs2)CC1	·	·	·	2.0	·	·
Cc1ccc(OC2CCN(S(=O)(=O)c3cccc(Cl)c3C)CC2)nn1	·	·	·	-23.0	·	·
O=C(c1ccc2c(c1)OCO2)N1CCC(c2nnc(-c3ccco3)o2)CC1	·	·	·	-17.0	·	·
